# An excerpt weighted towards active compounds, which were near 3.2% of everything screened.
# p53null 39C kill: kills p53 null cells at the nonpermissive temperature. H1299 p53-null (neo) cells, 39C, ATPlite viability, 24 h. Potency, µM (doses to about 46.1 µM), for inactives: top-dose activity, negative = cell killing, hits mostly cytotoxic. actives 0.97% (n = 55,000). AID 904;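 further: 0% = DMSO only and -100% = full killing by 100 µM tamoxifen; nearly all actives have a fitted effect of over 50% in size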
#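 ATP-luminescence viability readout (ATPlite, 20 min RT) after 24 hr compound treatment at 39C of H1299-neo or H1299-p53A138V cells; titration up to 46 uM; normalized to DMSO and 100 uM tamoxifen; Hill-fit AC50.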
# p53null 32C tox: p53 null cell cytotoxicity, permissive temperature; H1299-neo p53 null cells, ATP luminescence, 24 h, 32C; AID 903; Potency, µM (series often up to 46.1 µM), inactives show top-dose activity change, negative = cytotoxicity, actives largely listed as cytotoxic; actives 0.62% (n = 55,000);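 further: 0% = DMSO only and -100% = full killing by 100 µM tamoxifen; nearly all actives have a fitted effect of over 55% in size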
#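 ATP-content luminescence in p53-null H1299-neo cells after 24 h compound exposure (up to 46 uM) at 32C permissive temperature; 0% and 100% killing set by DMSO and 100 uM tamoxifen; Hill-equation AC50.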
# mTORC1 inh: inhibitors of mTORC1 signaling in Tsc2-/- p53-/- MEF cells; Tsc2-/- p53-/- MEF, phospho-rpS6 immunofluorescence/PI, 24 h; Potency, µM (highest dose often 38.3 µM), inactives show at the top dose activity change, negative = inhibition, usual class: inhibitors; actives 0.78% (n = 44,000);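 further: plate controls were DMSO for no effect and rapamycin for full effect; nearly all actives have a fitted effect of over 50% in size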
#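 Plate MEFs (Tsc2-/-, p53-/-, empty vector) in DMEM/10% FBS; after 24 h add compound, incubate 24 h at 37 degree Celsius; fix in PFA/TX-100, block, stain phospho-rpS6 and 10 uM PI; scan at 488 nm; report % positive cells.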
# PMP22 txn: modulates PMP22 transcription in S16 Schwann cells. S16 Pmp22-F2sN Schwann cells, FLuc/NLuc coincidence luminescence, 24 h. Potency, µM (series often up to 57.5 µM), inactives show at the highest dose activity change, negative = inhibition, actives largely listed as inhibitors. actives 2% (n = 43,000); active means clear falling dose curves in both reporters; inconclusive means both reporters move, but less clearly or upward; inactive means either reporter flat; the % is the NLuc reporter signal
#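 Schwann cells carrying the coincidence reporter were exposed to library compounds for 24 h at 37C, then lysed and read for FLuc and, after quenching, NLuc luminescence on a CCD imager.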
# S16 F2sN tox: cytotoxicity in S16 Pmp22-F2sN Schwann cells | Potency, µM (top dose mostly 57.5 µM), inactives show at the top dose activity change, negative = cytotoxicity, actives largely listed as cytotoxic | S16 Pmp22-F2sN Schwann cells (luciferase reporters placed in the Pmp22 gene) viability, CellTiter-Glo, 24 h | actives 0.48% (n = 43,000); further: nearly all actives have a fitted effect of over 65% in size
#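 CellTiter-Glo counter-screen, qHTS, 1536-well. Cells: S16(c9) Pmp22-F2sN, 500-1,000/well in DMEM + 10% FBS. Cpd 23 nL pin transfer, 24 h, 37C/5% CO2. Read: luminescence, CCD imager.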
# Active calls of the source: *; u = inconclusive; x = no result shown; [ ] = dose if it differs, or a comment. Unless noted, the call rests on the fitted dose curve; in most records, active means well fitted curve in the direction sought with a large enough effect; inconclusive means small, poorly fitted or top-dose-only effect, or another doubt; inactive means no such curve, though single readings can be large; an effect the other way counts as inactive or inconclusive. Unless noted, on the % scale 0 is the no-effect control and ±100 the full control effect; potency means the concentration at half of the fitted maximal effect.
SMILES,p53null 39C kill,p53null 32C tox,mTORC1 inh,PMP22 txn,S16 F2sN tox
CCOC(=O)c1ccc(NC(=O)c2nc(SC(C)C)ncc2Cl)cc1,-11.1%,-0.7%,2.2%,u,-9.3%
COc1ccc(S(=O)(=O)c2c(Nc3ccccc3F)sc(C(=O)c3cccc(OC)c3)c2N)cc1,3.3%,17.0%,-26.7%,4.01µM*,u
COc1ccc(S(=O)(=O)NCC(c2ccco2)S(=O)(=O)c2cccs2)cc1F (stereo not given),-26.8%,3.2%,-4.9%,15µM*,12.6µM*
Cc1ccc(-n2ncc3c(N4CCCCCC4)ncnc32)cc1C,-11.4%,10µM*,13.2%,6.4%,18.5%
CCCCOc1ccc(C(=O)Nc2sc3c(c2C(=O)OCC)CCCCC3)cc1,-4.6%,-1.2%,-3.8%,-10.7%,-2.5%
CCN(CC)CCOC(=O)c1ccc(NC(=O)c2nn(-c3ccc(C)cc3)c(=O)c3c2c2ccccc2n3C)cc1,3.98µM*,6.31µM*,0.927µM*,5.15µM*,4.47µM*
Cc1ccc(C(=O)CC2(O)C(=O)N(Cc3ccccc3)c3ccc(Br)cc32)cc1 (stereo not given),u,-24.8%,10.4µM*,u,-26.1%
CCn1c(=O)c2cc(C(=O)NC3CCCCCC3)sc2c2ccccc21,-3.0%,1.0%,-7.6%,u,2.5%
CCOc1ccc(NC(=O)Cc2ccc(NC(=O)N3CCCCc4ccccc43)cc2)cc1,-15.1%,-3.1%,-3.7%,-9.5%,14.1µM*
CC1CCN(S(=O)(=O)c2ccc3c(c2)N(CC(=O)N2CCN(c4ccc(Cl)cc4)CC2)C(=O)CO3)CC1,-9.2%,u,-19.6%,u,u
Cc1cccc(CSc2ncc(Cl)c(C(=O)Nc3nc4ccc(F)cc4s3)n2)c1,-7.7%,-8.9%,4.2%,u,-12.4%
COc1cc2cc(CNc3ccccc3)c(=O)n(CC(=O)Nc3cc(C)cc(C)c3)c2cc1OC,29.5%,-1.4%,-7.7%,u,u
O=C(NCCc1ccccc1Cl)c1ccc2c(c1)nc1n2CCOC1,5.01µM*,10µM*,-9.5%,-6.2%,25.8%
COc1ccc(Nc2c3c(nc4ccc(NC(=O)c5ccc(F)cc5)cc24)CCCC3)cc1OC,-21.9%,u,0.2%,u,u
COc1ccc(CNC(=O)c2cc(Nc3ccc(OC)cc3OC)nc3ccccc23)cc1,-17.6%,-4.1%,2.9%,-58.4%,-22.2%
Cc1cc(C)nc(NS(=O)(=O)c2ccc(N/C=C3\CCCC3=O)cc2)n1,10.3%,-6.5%,x,x,x
COc1ccc(S(=O)(=O)NCC(c2ccco2)S(=O)(=O)c2cccs2)cc1C (stereo not given),-0.8%,15.5%,-1.3%,u,22.4µM*
CC1(C)CC(=O)c2sc(NC(=O)c3cccs3)nc2C1,1.12µM*,2.24µM*,x,x,x
Cc1ccc(NC(=O)c2cnn3c(C(F)F)cc(-c4ccccc4)nc23)cc1F,4.3%,-3.4%,-0.1%,-28.9%,20.1%
CC(=O)Nc1ccc(C)cc1-c1nc2ccccc2n(Cc2cccc(Br)c2)c1=O,1.6%,0.8%,2.4%,-5.6%,-1.2%
OCCCn1c(-c2ccc(F)cc2)csc1=Nc1ccc(F)cc1,1.2%,-4.1%[9.22 µM],-4.0%,u,u
COc1ccc(-n2ncc3c(N4CCCCC4)ncnc32)cc1,3.98µM*,2.51µM*,x,x,x
COc1ccccc1Nc1nn2c(=O)c3ccc(C(=O)NCCc4ccccc4)cc3nc2s1,6.31µM*,u,u,5.62µM*,8.91µM*
Cc1ccc(NCc2cc3cc4c(cc3n(CC(=O)Nc3ccc(C)cc3)c2=O)OCCO4)cc1,5.2%,-9.2%,4.65µM*,u,u
CNC(=O)c1ccc2c(c1)N=C(C)c1cc(C)ccc1S2,-18.8%,4.0%,-27.1%,-39.6%,-7.3%
COc1ccc(C)cc1NC(=O)CN(c1ccccc1)S(=O)(=O)N(C)C,-7.4%,-1.1%,-5.5%,-20.6%,7.8%

# Compound activity as filed in PubChem BioAssay.
